VLA-4 inh = inhibition in a human VLA-4 binding assay; VLA-4 expressing cells, ligand binding flow cytometry; inhibition, % (about 7 µM as worked out from the volumes in the protocol); 0.2% of 330,000 active; in the data active = inhibition above about 50%
NR1D1 modulator = modulates human Rev-erb alpha binding to DNA | P20393 | Rev-erbα–FITC-DNA binding, fluorescence polarization, 90 min | activity, % at 10 µM | 0.79% of 370,000 active | AID 1259318;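 active = activity above about 14%, limit read from the data; passing the limit was not always enough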;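 also: 0% = DMSO wells with 35 nM protein and 100% = DMSO wells with 750 nM protein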
Target sequence (P20393 whole entry, looked up): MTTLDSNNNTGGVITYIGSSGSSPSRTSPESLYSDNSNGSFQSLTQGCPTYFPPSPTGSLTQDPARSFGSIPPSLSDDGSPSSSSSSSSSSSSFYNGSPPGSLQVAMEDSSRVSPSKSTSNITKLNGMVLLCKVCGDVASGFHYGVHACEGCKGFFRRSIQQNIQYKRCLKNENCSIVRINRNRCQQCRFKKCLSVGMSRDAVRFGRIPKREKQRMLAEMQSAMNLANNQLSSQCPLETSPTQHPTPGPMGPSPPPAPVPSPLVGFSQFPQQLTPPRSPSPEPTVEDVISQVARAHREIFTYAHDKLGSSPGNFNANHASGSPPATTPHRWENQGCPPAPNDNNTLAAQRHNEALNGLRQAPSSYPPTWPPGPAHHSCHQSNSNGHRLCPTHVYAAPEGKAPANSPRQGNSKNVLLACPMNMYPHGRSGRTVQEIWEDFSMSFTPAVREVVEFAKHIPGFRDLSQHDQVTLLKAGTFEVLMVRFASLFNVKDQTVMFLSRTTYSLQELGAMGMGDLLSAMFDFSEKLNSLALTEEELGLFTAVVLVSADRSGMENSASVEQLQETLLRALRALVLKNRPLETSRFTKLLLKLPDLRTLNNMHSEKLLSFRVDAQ
ABCB6 inh MLPCN = inhibitors of human ABC transporter ABCB6. Q9NP58. K562-ABCB6 porphyrin accumulation, flow cytometry, 1 h; hits give low values. fluorescence ratio to DMSO, % at 10 µM. 0.19% of 360,000 active. AID 602162;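 active = fluorescence ratio to DMSO below 75%, the collection mean minus 3 SD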;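 also: signal is porphyrin accumulated inside mitochondria; 100% equals median channel fluorescence of DMSO control wells; lower ratio means ABCB6 inhibition with less porphyrin fluorescence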
Exocytosis inh = blocks lytic granule exocytosis; TALL-104 LAMP-1 surface exposure, flow cytometry; cells stimulated with thapsigargin and PMA; inhibition, % at 10 µM; 0.66% of 360,000 active; AID 651702;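 active = inhibition above about 55%, limit read from the data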
PG9 Ab binder = small molecules binding HIV-1 gp120 antibody PG9; TR-FRET gp120-PG9 antibody binding; inhibition, % at 6.7 µM; 0.43% of 360,000 active; AID 624416; in the data active = inhibition above about 8.5%
Rev-erbA confirm = confirmation of modulators of human Rev-erb alpha DNA binding; shares compounds with NR1D1 modulator; Rev-erb alpha FITC-DNA binding, fluorescence polarization, 90 min; activation, % at 25 µM; 61% of 3,000 active; AID 1259319;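 active = activation at or above a set limit, or at least 3 SD above the negative control mean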;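 also: 0% = 35 nM protein with DMSO and 100% = 750 nM protein high control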
RORg counter = RORgamma DNA-binding activity, dose-response counter-screen | shares compounds with NR1D1 modulator | purified RORgamma protein-FITC-DNA binding, fluorescence polarization | IC50, µM | 8% of 910 active;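 active = Compounds whose fitted half-maximal concentration for disrupting protein-DNA binding is below 10 micromolar; the record names Rev-erb in its text, so the target is in doubt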
The depositor's hits bear a star; i = inactive; / = no result shown. An excerpt weighted towards active compounds, which were near 2% of everything screened.

SMILES | VLA-4 inh | NR1D1 modulator | ABCB6 inh MLPCN | Exocytosis inh | PG9 Ab binder | Rev-erbA confirm | others
O=C(NCC1CCN(C(=O)C(=O)c2cc3ccccc3o2)CC1)c1ccncc1 | / | 0 | / | / | -1 | /
CCOc1cc(C=O)c(Br)cc1OC1CCCC1 | -4 | 22* | 90 | 4 | 3 | 12
CCC(=O)Nc1nnc(SCC(=O)c2ccc3c(c2)Cc2ccccc2-3)s1 | 1 | 44* | 94 | -2 | 7 | 17*
CCc1ccc(-c2cc(C(=O)NN3CCOCC3)c3ccccc3n2)s1 | -1 | 8 | 96 | -1 | 1 | /
CCCC1CCC2(CC1)CCC2OC(=S)Nc1ccc(Cl)cc1 (configuration not stated) | / | -1 | / | / | / | /
CCNC(=O)C[C@H]1CC[C@H]2[C@@H](COc3ccc(NC(=O)c4ccc5c(c4)OCO5)cc3C(=O)N2C)O1 | / | 141* | / | / | / | 48* | RORg counter=>40
CC(C(=O)N1CCc2ccccc21)N1CCN(S(=O)(=O)c2ccc(C(F)(F)F)cc2)CC1 (configuration not stated) | 5 | 17* | 96 | -2 | 0 | -3
O=C1OC2(c3ccc(O)cc3Oc3cc(O)ccc32)c2ccccc21 | / | 691* | / | / | / | 596*
O=C(CCS(=O)(=O)c1ccccc1)Nc1ccccc1-c1nc2ccccc2s1 | 2 | 44* | 105 | 2 | -1 | 40* | RORg counter=2.1*
Clc1nc2c(-c3ccccc3)nnn2c2ccccc12 | -14 | 83* | 96 | 27 | 0 | 68* | RORg counter=>40
CCCOc1c(OC)cccc1C1CC(=O)Nc2cc3c(cc21)OCO3 (configuration not stated) | 2 | 1 | 99 | 3 | 1 | /
CCCCCn1c(SCC#N)nc2cc(C(=O)NCC3CCCO3)ccc2c1=O (configuration not stated) | 15 | 71* | 98 | 2 | 68* | 38*
CC(C)CCCCCCCCc1cccc(O)c1C(=O)O | / | -11 | / | / | 4 | /
CCOc1ncccc1C(=O)OCc1cc(=O)oc2c(C)c(C)ccc12 | / | 34* | 90 | -2 | -2 | 6
Cc1ccc([C@H]2C(C(=O)O)=C[C@@H](CC3CCCC3)N2S(=O)(=O)c2ccc(C)cc2)cc1 | 48 | 6 | 99 | -3 | 1 | /
O=C(Cc1ccc(Cl)cc1)c1c[nH]c(C(=O)NCc2cccnc2)c1 | 1 | 19* | 97 | 1 | 1 | 35* | RORg counter=>40
CC(C)(C=O)Cc1cc(C(C)(C)C)c(O)c(C(C)(C)C)c1 | 46 | 21* | 107 | -3 | -1 | 19*
CCc1nc2ccc(C(=O)NCc3ccc4c(c3)OCO4)cn2c1N(CC)CCOC | / | -3 | 103 | 0 | 1 | /
C=CCn1c(SCC(=O)Nc2cc(C)on2)nc2sc(C)c(C)c2c1=O | 2 | 54* | 94 | 0 | -1 | 53* | RORg counter=>40
C=CCn1c(SCc2nc3ccccc3c(=O)[nH]2)nnc1-c1cc2cc(Cl)ccc2o1 | -1 | 26* | 101 | 1 | -1 | 30*
O=C(CCc1ccccc1)N[C@H]1[C@H](O)CCC[C@]12C(=O)N(Cc1ccccc1)c1ccccc12 | / | 1 | / | / | / | /
CCC1(c2ccc(F)cc2)NC(=O)N(CC(=O)Nc2ccc(-c3nc4ccc(C)cc4s3)cc2)C1=O (configuration not stated) | 19 | 41* | 96 | 14 | 3 | 11
Cc1ccccc1-c1nc2ccccc2c(=O)n1/N=C/c1ccc([N+](=O)[O-])cc1 | 4 | 3 | 96 | -2 | -2 | /
O=C(Nc1ccnc(-c2cccnc2)n1)c1ccc(Cl)cc1 | 1 | 45* | 99 | -2 | -1 | 41* | RORg counter=>40
Cc1ccc(Cc2c(-c3ccc(Br)cc3)nc3ccc(Br)cn23)cc1 | / | 24* | 96 | -4 | 4 | 22*
SMILES | VLA-4 inh | NR1D1 modulator | ABCB6 inh MLPCN | Exocytosis inh | PG9 Ab binder | Rev-erbA confirm | others
Cc1ccc(-c2csc(NC(=O)c3ccc(-c4ccccc4)cc3)n2)o1 | -18 | / | 87 | 48 | / | /
O=C(CCc1nc(-c2ccccc2F)no1)NCCc1cccc(F)c1 | / | 3 | / | / | / | /
COCCN(CCOC)C(=O)[C@H](CCc1ccccc1)NC(=O)[C@H]1O[C@@H](n2cnc3c(N)ncnc32)[C@H](O)[C@@H]1O | / | 4 | / | / | 1 | /
CCCCNC(=O)C[C@@H]1C(=O)N(Cc2ccc(OC)cc2)C2=CCN(C(=O)OC(C)(C)C)C[C@]21C(=O)OCC | / | 4 | / | / | / | /
O=C(NCc1ccccc1)C(c1cccc2ccccc12)n1c(=O)c(-c2ccccc2)nc2ccccc21 (configuration not stated) | / | 24* | / | -2 | -1 | 46* | RORg counter=i
Cc1cccc(C(=O)Nc2nc3ncccn3c2-c2ccccc2)c1 | / | -3 | / | / | / | /
C=C(Cl)COc1ccc2c(C)cc(=O)oc2c1 | 3 | 6 | 98 | 2 | 1 | /
c1nc(NC[C@@H]2CCCO2)c2cc(-c3ccc4c(c3)OCO4)ccc2n1 | / | -3 | / | / | / | /
CCN1CCN(c2ccc(NC(=O)c3cccc(OCc4ccccc4)c3)cc2)CC1 | 9 | 4 | 97 | 23 | -3 | /
Cc1ccc2nc(SCC(=O)Nc3ccccc3N3CCOCC3)c(C#N)cc2c1 | -5 | 28* | 101 | 1 | 1 | 18*
CCc1nnc2sc(-c3ccc(NC(=O)CSc4ccc(Cl)cc4)cc3)nn12 | 5 | 32* | 102 | 4 | 0 | 21*
O=C(NC1CCSc2ccccc21)c1ccc(F)cc1 (configuration not stated) | -6 | -1 | 92 | -3 | 1 | /
CC(=O)N1CCc2cc(N=NC3=C(O)CC(C)(C)CC3=O)ccc21 | 4 | 20* | 101 | -8 | -3 | 20*
CCOc1cc(-c2nc(-c3ccncc3)no2)cc(OCC)c1OCC | 7 | 28* | 101 | 1 | 0 | 3
CC(C)c1ccc(NC(=O)C2Cc3c(-c4cccc(F)c4)ccnc3O2)cc1 (configuration not stated) | / | 2 | 97 | 17 | 2 | /
CCOc1ccc(CN2CCCC(CO)(Cc3ccccc3F)C2)cc1 (configuration not stated) | -1 | -4 | 99 | -6 | 0 | /
NC[C@@H]1O[C@H](O[C@@H]2[C@@H](CO)OC(O[C@@H]3[C@@H](O)[C@H](N)C[C@H](N)[C@H]3O[C@@H]3O[C@H](CN)[C@@H](O)[C@H](O)[C@H]3N)[C@@H]2O)[C@H](N)[C@@H](O)[C@@H]1O (some centres not stated) | / | 6 | / | / | / | /
COc1cc(CNc2ccc(O)cc2)cc(Br)c1OCc1ccccc1 | -11 | 5 | 96 | 1 | 0 | /
O=S(=O)(c1ccccc1Br)N(Cc1cn(CC2CCCCC2)nn1)C1CC1 | / | 5 | / | / | / | /

Screening results as filed in PubChem.
